# Measurements: publication PMC7862700, “An all-to-all approach to the identification of sequence-specific readers for epigenetic DNA modifications on cytosine”
# What was measured:
# Experiment in all cases: DAPPL (digital affinity profiling via proximity ligation, sequencing); 10 mM Tris-HCl pH 7.5, 50 mM NaCl, 1 mM DTT, 4% glycerol, room temperature, 30 min; GST-TFs on glutathione beads, 16-mer random dsDNA library, 0.1% formaldehyde crosslink after washing; high values mean tight binding
# Details in all cases: protein: recombinant; tags: N-terminal GST; dsDNA, one strand shown
# [1] = target: T1, FLI1 (Homo sapiens, UniProt Q01543 1-452)
# T1 sequence: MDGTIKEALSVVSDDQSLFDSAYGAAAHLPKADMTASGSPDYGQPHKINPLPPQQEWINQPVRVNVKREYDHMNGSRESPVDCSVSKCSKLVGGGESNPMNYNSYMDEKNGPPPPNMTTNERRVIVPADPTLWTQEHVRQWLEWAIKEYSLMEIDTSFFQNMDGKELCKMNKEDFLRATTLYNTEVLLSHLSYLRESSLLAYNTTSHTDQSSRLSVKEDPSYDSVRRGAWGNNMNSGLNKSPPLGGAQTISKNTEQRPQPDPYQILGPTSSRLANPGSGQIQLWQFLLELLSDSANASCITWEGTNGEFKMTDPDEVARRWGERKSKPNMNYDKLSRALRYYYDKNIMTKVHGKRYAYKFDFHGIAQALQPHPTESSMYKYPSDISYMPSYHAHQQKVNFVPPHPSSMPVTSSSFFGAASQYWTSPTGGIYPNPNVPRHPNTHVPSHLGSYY
# Method in brief: (§1)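 Each value of binding signal is a hexamer's read frequency for a factor divided by the same hexamer's frequency in the tag-only sample. Barcoded, bead-captured GST fusions of human transcription factors made in yeast were pooled with that sample and incubated with 200 nmole of a random double-stranded 16-mer DNA library in Tris/NaCl/DTT/glycerol buffer at room temperature for 30 min. Washing, 0.1% formaldehyde crosslinking, proximity ligation, PCR and Illumina NextSeq500 sequencing followed.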
# [2] = target: T2, ELK1 (Homo sapiens, UniProt P19419 1-428)
# T2 sequence: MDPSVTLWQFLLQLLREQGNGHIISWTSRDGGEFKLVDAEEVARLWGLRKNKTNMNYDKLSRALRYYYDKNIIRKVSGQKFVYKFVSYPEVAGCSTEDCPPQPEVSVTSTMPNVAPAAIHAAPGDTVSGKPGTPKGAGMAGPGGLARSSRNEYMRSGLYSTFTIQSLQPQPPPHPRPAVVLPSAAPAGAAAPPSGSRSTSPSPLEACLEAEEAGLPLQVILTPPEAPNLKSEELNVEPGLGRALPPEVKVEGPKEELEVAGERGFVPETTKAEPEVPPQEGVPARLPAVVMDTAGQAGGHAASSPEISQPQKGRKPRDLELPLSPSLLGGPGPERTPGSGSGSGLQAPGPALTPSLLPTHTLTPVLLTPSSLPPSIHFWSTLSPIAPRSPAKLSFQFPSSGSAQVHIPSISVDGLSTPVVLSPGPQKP
# Method in brief: as §1
# [3] = target: T3, GABPA (Homo sapiens, UniProt Q06546 1-454)
# T3 sequence: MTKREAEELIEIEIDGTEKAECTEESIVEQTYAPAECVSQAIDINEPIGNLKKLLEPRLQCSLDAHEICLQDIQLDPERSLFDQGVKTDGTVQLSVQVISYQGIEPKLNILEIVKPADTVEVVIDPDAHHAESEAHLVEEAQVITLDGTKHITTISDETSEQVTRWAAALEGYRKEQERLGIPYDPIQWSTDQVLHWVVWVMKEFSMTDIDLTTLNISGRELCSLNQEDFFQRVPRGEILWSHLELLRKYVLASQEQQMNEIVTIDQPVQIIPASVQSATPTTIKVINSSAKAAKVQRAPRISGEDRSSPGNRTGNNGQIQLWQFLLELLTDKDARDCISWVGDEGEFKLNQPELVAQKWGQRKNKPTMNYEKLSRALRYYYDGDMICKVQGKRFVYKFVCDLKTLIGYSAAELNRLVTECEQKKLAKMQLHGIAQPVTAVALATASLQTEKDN
# Method in brief: as §1
# [4] = target: T4, ERG (Homo sapiens, UniProt P11308 1-479)
# T4 sequence: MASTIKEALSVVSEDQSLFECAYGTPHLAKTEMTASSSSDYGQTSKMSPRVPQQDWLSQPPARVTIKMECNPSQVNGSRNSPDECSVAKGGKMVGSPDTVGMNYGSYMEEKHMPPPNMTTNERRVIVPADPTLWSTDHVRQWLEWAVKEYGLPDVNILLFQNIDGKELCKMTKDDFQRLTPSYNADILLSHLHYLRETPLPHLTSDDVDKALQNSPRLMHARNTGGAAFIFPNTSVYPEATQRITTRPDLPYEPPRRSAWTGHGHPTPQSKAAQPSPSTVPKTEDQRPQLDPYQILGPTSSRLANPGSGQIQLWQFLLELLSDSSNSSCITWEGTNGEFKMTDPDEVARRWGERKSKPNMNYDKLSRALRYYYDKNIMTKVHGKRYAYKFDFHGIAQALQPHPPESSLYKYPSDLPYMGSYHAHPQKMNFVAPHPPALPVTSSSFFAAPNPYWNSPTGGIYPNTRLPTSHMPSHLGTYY
# Method in brief: as §1
# [5] = target: ELF1 (Homo sapiens, UniProt P32519 1-619)
# ELF1, sequence (P32519 whole entry): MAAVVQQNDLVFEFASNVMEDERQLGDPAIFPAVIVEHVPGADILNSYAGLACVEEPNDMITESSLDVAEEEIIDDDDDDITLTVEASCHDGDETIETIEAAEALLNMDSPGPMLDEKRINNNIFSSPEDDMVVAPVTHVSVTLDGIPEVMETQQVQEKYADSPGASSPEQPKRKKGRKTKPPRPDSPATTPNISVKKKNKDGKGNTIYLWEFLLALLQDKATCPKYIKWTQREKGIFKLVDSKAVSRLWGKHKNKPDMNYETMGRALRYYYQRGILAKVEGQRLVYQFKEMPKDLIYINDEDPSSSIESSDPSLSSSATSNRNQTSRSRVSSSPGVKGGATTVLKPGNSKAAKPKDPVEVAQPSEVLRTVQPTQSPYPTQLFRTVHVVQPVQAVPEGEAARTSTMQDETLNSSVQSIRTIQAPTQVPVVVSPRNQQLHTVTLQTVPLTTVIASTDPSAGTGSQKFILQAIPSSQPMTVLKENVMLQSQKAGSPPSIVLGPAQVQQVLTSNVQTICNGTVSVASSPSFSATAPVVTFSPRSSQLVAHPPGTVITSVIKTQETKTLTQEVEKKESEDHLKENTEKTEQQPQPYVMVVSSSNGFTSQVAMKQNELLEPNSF
# Method in brief: as §1
# [6] = target: T5, EHF (Homo sapiens, UniProt Q9NZC4 1-300)
# T5 sequence: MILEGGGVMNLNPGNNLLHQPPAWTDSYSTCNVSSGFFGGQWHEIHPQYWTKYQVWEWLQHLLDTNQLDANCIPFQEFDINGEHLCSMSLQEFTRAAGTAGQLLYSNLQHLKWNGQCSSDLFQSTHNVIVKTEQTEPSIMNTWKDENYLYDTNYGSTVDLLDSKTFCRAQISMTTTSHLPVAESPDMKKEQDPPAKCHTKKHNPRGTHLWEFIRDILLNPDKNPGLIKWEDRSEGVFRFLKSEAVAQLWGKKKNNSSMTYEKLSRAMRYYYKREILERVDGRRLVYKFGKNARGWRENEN
# Method in brief: as §1
# [7] = target: SPI1 (Homo sapiens, UniProt P17947 1-270)
# Method in brief: as §1
# [8] = target: SPIB (Homo sapiens, UniProt Q01892 1-262)
# SPIB, sequence (Q01892 whole entry): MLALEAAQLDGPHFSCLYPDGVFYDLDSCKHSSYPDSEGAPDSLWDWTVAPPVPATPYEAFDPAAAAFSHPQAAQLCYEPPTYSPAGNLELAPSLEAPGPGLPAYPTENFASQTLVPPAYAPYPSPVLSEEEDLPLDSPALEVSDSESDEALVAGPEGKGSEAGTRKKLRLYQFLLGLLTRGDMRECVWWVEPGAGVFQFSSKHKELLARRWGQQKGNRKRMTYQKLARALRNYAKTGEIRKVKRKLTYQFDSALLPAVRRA
# Method in brief: as §1
# [9] = target: T6, ELK3 (Homo sapiens, UniProt P41970 1-407)
# T6 sequence: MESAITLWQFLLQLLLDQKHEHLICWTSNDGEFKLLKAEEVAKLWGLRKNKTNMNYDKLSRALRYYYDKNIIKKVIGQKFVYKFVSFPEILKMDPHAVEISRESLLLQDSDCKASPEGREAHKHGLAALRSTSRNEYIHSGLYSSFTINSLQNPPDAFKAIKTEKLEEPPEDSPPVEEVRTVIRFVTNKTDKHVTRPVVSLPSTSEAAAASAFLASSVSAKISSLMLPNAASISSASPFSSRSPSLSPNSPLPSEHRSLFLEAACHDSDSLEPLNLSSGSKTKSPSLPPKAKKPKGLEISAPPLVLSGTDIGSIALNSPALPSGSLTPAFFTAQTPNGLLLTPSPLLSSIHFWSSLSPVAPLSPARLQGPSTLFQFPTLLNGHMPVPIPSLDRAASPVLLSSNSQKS
# Method in brief: as §1
Sequence,binding signal [1],binding signal [2],binding signal [3],binding signal [4],binding signal [5],binding signal [6],binding signal [7],binding signal [8],binding signal [9]
GCTTGG,"1.19 fold enrichment (6-mer frequency, TF over GST control)","1.15 fold enrichment (6-mer frequency, TF over GST control)","1.12 fold enrichment (6-mer frequency, TF over GST control)","1.09 fold enrichment (6-mer frequency, TF over GST control)","1.08 fold enrichment (6-mer frequency, TF over GST control)","1.05 fold enrichment (6-mer frequency, TF over GST control)","1.04 fold enrichment (6-mer frequency, TF over GST control)","1.16 fold enrichment (6-mer frequency, TF over GST control)","1.15 fold enrichment (6-mer frequency, TF over GST control)"
ATACGT,"1.12 fold enrichment (6-mer frequency, TF over GST control)","1.14 fold enrichment (6-mer frequency, TF over GST control)","1.11 fold enrichment (6-mer frequency, TF over GST control)","1.09 fold enrichment (6-mer frequency, TF over GST control)","1.11 fold enrichment (6-mer frequency, TF over GST control)","1.24 fold enrichment (6-mer frequency, TF over GST control)","1.06 fold enrichment (6-mer frequency, TF over GST control)","1.13 fold enrichment (6-mer frequency, TF over GST control)","1.12 fold enrichment (6-mer frequency, TF over GST control)"
AAATGG,"1.52 fold enrichment (6-mer frequency, TF over GST control)","1.42 fold enrichment (6-mer frequency, TF over GST control)","1.49 fold enrichment (6-mer frequency, TF over GST control)","1.56 fold enrichment (6-mer frequency, TF over GST control)","1.49 fold enrichment (6-mer frequency, TF over GST control)","1.55 fold enrichment (6-mer frequency, TF over GST control)","1.59 fold enrichment (6-mer frequency, TF over GST control)","1.43 fold enrichment (6-mer frequency, TF over GST control)","1.47 fold enrichment (6-mer frequency, TF over GST control)"
GTCTTC,"1.4 fold enrichment (6-mer frequency, TF over GST control)","1.31 fold enrichment (6-mer frequency, TF over GST control)","1.19 fold enrichment (6-mer frequency, TF over GST control)","1.42 fold enrichment (6-mer frequency, TF over GST control)","1.43 fold enrichment (6-mer frequency, TF over GST control)","1.31 fold enrichment (6-mer frequency, TF over GST control)","1.28 fold enrichment (6-mer frequency, TF over GST control)","1.29 fold enrichment (6-mer frequency, TF over GST control)","1.17 fold enrichment (6-mer frequency, TF over GST control)"
ACCTCC,"1.38 fold enrichment (6-mer frequency, TF over GST control)","1.42 fold enrichment (6-mer frequency, TF over GST control)","1.43 fold enrichment (6-mer frequency, TF over GST control)","1.36 fold enrichment (6-mer frequency, TF over GST control)","1.44 fold enrichment (6-mer frequency, TF over GST control)","1.31 fold enrichment (6-mer frequency, TF over GST control)","1.31 fold enrichment (6-mer frequency, TF over GST control)","1.4 fold enrichment (6-mer frequency, TF over GST control)","1.46 fold enrichment (6-mer frequency, TF over GST control)"
GCACGC,"1.03 fold enrichment (6-mer frequency, TF over GST control)","1.09 fold enrichment (6-mer frequency, TF over GST control)","1.14 fold enrichment (6-mer frequency, TF over GST control)","1.03 fold enrichment (6-mer frequency, TF over GST control)","1.15 fold enrichment (6-mer frequency, TF over GST control)","1.15 fold enrichment (6-mer frequency, TF over GST control)","1.12 fold enrichment (6-mer frequency, TF over GST control)","1.19 fold enrichment (6-mer frequency, TF over GST control)","1.09 fold enrichment (6-mer frequency, TF over GST control)"
ACGTAC,"1.24 fold enrichment (6-mer frequency, TF over GST control)","1.16 fold enrichment (6-mer frequency, TF over GST control)","1.13 fold enrichment (6-mer frequency, TF over GST control)","1.08 fold enrichment (6-mer frequency, TF over GST control)","1.16 fold enrichment (6-mer frequency, TF over GST control)","1.15 fold enrichment (6-mer frequency, TF over GST control)","1.18 fold enrichment (6-mer frequency, TF over GST control)","1.11 fold enrichment (6-mer frequency, TF over GST control)","1.19 fold enrichment (6-mer frequency, TF over GST control)"
GTTTGA,"1.29 fold enrichment (6-mer frequency, TF over GST control)","1.19 fold enrichment (6-mer frequency, TF over GST control)","1.36 fold enrichment (6-mer frequency, TF over GST control)","1.12 fold enrichment (6-mer frequency, TF over GST control)","1.16 fold enrichment (6-mer frequency, TF over GST control)","1.06 fold enrichment (6-mer frequency, TF over GST control)","1.23 fold enrichment (6-mer frequency, TF over GST control)","1.16 fold enrichment (6-mer frequency, TF over GST control)","1.12 fold enrichment (6-mer frequency, TF over GST control)"
